Experiments:
Experiment in all cases: DAPPL (digital affinity profiling via proximity ligation, sequencing); 10 mM Tris-HCl pH 7.5, 50 mM NaCl, 1 mM DTT, 4% glycerol, room temperature, 30 min; GST-TFs on glutathione beads, 16-mer random dsDNA library, 0.1% formaldehyde crosslink after washing; high values mean tight binding
ETV5 = ETV5 (Homo sapiens, UniProt P41161 1-510); conditions: protein: recombinant; tags: N-terminal GST; dsDNA, one strand shown
Procedure, shortened: (§1)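 Binding signal is each hexamer's read frequency for a factor divided by its frequency in the tag-only sample. The factors were GST-fused human transcription factors from yeast, captured on glutathione beads, DNA-barcoded and pooled with that sample. Pools were incubated with 200 nmole of a random double-stranded 16-mer DNA library in Tris/NaCl/DTT/glycerol buffer at room temperature for 30 min, then washed, crosslinked with 0.1% formaldehyde, proximity-ligated with BsaI/T4 ligase (1 h, 37 °C), PCR-amplified and sequenced on an Illumina NextSeq500.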

HSF1 = HSF1 (Homo sapiens, UniProt Q00613 1-529); conditions: protein: recombinant; tags: N-terminal GST; chain copies: 3; dsDNA, one strand shown
HSF1, sequence (Q00613 whole entry): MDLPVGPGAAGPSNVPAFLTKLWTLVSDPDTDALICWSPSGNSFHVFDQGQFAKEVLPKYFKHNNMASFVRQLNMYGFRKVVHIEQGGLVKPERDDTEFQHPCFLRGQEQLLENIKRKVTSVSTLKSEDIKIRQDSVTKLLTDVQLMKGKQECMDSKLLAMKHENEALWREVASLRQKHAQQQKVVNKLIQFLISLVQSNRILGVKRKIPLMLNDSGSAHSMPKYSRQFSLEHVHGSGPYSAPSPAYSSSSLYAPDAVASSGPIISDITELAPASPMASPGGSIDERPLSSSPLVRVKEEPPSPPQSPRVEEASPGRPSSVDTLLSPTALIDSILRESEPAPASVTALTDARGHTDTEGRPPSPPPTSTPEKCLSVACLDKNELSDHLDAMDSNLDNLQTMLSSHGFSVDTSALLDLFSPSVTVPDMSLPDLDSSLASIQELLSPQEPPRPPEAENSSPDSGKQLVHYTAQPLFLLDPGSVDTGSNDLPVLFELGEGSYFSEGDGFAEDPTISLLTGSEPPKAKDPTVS
Procedure, shortened: as §1

ELF4 = ELF4 (Homo sapiens, UniProt Q99607 1-663); conditions: protein: recombinant; tags: N-terminal GST; dsDNA, one strand shown
ELF4, sequence (Q99607 whole entry): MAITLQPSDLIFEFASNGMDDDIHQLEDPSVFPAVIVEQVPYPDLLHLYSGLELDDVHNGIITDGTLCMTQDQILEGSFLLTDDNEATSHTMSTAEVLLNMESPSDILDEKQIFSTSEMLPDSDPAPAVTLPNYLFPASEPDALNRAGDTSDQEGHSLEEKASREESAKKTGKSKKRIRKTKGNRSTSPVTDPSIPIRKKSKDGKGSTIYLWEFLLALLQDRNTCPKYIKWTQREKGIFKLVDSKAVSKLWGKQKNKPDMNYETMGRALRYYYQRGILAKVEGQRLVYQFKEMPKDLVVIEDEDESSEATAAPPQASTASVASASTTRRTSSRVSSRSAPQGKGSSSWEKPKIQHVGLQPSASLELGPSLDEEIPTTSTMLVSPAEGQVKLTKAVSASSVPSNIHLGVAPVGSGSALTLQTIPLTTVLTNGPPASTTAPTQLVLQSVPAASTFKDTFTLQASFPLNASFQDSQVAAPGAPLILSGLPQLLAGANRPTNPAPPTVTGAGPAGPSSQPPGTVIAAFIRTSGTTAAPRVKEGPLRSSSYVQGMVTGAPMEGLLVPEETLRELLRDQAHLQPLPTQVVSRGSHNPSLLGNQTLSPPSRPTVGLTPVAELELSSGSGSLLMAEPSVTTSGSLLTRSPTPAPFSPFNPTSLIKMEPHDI
Procedure, shortened: as §1

ELK4 = target: T1, ELK4 (Homo sapiens, UniProt P28324-2 1-405); conditions: protein: recombinant; tags: N-terminal GST; dsDNA, one strand shown
T1 sequence: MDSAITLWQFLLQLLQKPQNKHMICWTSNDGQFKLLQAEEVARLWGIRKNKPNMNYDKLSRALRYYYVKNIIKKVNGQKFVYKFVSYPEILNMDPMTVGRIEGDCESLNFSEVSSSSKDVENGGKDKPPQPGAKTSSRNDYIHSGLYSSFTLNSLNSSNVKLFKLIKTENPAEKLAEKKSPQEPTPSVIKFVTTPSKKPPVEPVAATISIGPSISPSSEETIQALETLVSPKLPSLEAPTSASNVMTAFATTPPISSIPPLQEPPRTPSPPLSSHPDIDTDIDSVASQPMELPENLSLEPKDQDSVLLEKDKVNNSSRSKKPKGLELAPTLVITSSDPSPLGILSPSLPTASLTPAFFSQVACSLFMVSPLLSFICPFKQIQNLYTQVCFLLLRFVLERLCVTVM
Procedure, shortened: as §1

ETV2 = target: T2, ETV2 (Homo sapiens, UniProt O00321 1-342); conditions: protein: recombinant; tags: N-terminal GST; dsDNA, one strand shown
T2 sequence: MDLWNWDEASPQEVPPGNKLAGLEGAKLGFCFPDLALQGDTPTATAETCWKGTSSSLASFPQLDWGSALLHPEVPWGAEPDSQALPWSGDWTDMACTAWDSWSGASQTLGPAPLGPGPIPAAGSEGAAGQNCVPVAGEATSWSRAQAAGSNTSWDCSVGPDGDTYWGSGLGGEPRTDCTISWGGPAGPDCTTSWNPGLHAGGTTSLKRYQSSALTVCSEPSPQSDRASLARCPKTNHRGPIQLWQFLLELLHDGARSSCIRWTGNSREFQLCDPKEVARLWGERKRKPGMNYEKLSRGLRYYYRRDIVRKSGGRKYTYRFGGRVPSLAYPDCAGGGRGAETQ
Procedure, shortened: as §1

ELF3 = target: T3, ELF3 (Homo sapiens, UniProt P78545 1-371); conditions: protein: recombinant; tags: N-terminal GST; dsDNA, one strand shown
T3 sequence: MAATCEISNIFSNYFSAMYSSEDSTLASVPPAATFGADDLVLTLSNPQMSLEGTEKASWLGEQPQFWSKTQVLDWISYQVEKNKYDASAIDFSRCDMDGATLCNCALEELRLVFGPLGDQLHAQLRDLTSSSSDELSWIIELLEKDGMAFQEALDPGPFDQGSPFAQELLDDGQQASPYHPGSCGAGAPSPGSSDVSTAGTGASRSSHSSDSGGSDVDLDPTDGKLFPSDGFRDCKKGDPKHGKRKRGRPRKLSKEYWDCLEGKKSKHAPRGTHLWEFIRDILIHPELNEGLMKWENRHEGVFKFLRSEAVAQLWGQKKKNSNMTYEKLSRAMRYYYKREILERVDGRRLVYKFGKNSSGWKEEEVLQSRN
Procedure, shortened: as §1

CRX = CRX (Homo sapiens, UniProt O43186 1-299); conditions: protein: recombinant; tags: N-terminal GST; dsDNA, one strand shown
CRX, sequence (O43186 whole entry): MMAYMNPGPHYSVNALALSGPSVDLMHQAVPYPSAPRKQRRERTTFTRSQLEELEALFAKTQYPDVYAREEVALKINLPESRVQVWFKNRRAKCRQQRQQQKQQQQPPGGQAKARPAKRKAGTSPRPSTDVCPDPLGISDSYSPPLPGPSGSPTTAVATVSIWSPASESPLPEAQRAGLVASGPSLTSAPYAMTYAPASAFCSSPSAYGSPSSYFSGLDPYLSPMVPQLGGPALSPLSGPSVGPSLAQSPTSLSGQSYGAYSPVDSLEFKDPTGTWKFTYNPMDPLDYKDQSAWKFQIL
Procedure, shortened: as §1

ETV1 = ETV1 (Homo sapiens, UniProt P50549 1-477); conditions: protein: recombinant; tags: N-terminal GST; dsDNA, one strand shown
ETV1, sequence (P50549 whole entry): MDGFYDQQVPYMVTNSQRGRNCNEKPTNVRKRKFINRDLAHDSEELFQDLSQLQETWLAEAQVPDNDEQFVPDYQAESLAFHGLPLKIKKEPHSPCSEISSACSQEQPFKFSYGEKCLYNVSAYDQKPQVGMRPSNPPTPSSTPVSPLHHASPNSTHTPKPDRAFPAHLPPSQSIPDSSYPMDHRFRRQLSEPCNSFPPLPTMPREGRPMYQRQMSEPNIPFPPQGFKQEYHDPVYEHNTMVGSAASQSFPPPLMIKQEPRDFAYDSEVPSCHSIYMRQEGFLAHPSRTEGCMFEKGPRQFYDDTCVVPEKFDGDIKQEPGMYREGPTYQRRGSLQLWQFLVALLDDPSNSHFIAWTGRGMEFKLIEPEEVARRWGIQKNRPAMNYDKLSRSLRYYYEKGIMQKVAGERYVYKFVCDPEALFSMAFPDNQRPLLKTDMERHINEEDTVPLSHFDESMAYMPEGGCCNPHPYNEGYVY
Procedure, shortened: as §1

ERF = target: T4, ERF (Homo sapiens, UniProt P50548 1-548); conditions: protein: recombinant; tags: N-terminal GST; dsDNA, one strand shown
T4 sequence: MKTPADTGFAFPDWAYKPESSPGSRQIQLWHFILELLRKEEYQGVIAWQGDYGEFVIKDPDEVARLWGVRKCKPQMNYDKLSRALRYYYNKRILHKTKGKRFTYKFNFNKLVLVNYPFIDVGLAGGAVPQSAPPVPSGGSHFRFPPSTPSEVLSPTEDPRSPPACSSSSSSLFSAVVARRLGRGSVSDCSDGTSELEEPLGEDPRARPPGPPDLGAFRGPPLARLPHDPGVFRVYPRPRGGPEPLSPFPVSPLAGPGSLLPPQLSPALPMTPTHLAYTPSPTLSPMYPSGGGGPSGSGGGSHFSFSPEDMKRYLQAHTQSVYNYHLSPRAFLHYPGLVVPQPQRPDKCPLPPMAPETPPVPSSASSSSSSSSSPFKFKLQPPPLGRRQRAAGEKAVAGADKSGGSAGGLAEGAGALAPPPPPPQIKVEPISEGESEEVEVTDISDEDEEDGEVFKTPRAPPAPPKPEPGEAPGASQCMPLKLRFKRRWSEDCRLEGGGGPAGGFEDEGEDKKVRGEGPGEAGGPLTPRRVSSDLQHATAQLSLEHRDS
Procedure, shortened: as §1

ETV3L = target: T5, ETV3L (Homo sapiens, UniProt Q6ZN32 1-361); conditions: protein: recombinant; tags: N-terminal GST; dsDNA, one strand shown
T5 sequence: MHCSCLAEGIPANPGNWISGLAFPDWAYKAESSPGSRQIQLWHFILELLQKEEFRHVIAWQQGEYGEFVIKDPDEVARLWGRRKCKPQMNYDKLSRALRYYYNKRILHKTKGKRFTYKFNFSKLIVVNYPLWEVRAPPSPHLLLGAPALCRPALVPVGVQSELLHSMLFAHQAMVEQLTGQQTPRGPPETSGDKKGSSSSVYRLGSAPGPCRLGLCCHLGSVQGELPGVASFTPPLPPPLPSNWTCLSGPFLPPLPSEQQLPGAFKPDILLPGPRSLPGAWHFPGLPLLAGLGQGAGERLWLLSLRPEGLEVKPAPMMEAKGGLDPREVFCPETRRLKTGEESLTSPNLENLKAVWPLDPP
Procedure, shortened: as §1

ETS2 = target: T6, ETS2 (Homo sapiens, UniProt P15036 1-469); conditions: protein: recombinant; tags: N-terminal GST; dsDNA, one strand shown
T6 sequence: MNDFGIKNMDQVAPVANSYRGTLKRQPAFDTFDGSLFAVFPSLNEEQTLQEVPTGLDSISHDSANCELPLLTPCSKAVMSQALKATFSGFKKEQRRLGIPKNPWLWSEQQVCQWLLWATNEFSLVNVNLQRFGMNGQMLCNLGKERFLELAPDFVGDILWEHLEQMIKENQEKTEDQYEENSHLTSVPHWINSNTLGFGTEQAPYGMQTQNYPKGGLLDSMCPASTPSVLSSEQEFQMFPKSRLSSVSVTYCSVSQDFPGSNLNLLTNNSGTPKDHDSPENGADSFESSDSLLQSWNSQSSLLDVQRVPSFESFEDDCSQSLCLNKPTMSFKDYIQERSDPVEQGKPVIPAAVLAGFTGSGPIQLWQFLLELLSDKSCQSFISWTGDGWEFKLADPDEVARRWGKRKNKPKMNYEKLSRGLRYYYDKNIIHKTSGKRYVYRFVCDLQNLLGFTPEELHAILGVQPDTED
Procedure, shortened: as §1

SPDEF = target: T7, SPDEF (Homo sapiens, UniProt O95238 1-335); conditions: protein: recombinant; tags: N-terminal GST; dsDNA, one strand shown
T7 sequence: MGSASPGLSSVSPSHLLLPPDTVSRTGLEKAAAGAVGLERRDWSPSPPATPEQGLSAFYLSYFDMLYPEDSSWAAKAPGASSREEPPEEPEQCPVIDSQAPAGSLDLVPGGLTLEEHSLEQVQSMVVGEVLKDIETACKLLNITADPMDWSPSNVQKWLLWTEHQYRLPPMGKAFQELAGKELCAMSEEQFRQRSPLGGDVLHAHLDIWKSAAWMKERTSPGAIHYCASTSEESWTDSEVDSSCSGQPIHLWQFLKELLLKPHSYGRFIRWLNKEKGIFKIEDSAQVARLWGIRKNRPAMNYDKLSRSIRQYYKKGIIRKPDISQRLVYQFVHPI
Procedure, shortened: as §1

ETV7 = target: T8, ETV7 (Homo sapiens, UniProt Q9Y603 1-341); conditions: protein: recombinant; tags: N-terminal GST; dsDNA, one strand shown
T8 sequence: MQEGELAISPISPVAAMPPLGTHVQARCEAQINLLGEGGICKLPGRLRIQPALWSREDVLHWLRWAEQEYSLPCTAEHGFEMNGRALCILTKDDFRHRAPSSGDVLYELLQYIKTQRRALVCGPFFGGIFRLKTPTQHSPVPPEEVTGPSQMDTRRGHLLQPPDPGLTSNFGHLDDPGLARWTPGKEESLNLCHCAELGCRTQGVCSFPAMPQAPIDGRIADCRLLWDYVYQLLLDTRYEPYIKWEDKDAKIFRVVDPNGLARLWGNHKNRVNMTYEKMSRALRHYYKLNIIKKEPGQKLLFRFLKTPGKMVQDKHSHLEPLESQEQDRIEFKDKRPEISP
Procedure, shortened: as §1

ETV3 = target: T9, ETV3 (Homo sapiens, UniProt P41162-2 1-143); conditions: protein: recombinant; tags: N-terminal GST; dsDNA, one strand shown
T9 sequence: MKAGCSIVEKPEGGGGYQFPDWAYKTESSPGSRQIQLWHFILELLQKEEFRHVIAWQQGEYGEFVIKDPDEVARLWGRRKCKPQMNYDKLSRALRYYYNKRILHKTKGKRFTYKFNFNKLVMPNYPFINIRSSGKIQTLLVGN
Procedure, shortened: as §1

ETV6 = ETV6 (Homo sapiens, UniProt P41212 1-452); conditions: protein: recombinant; tags: N-terminal GST; dsDNA, one strand shown
ETV6, sequence (P41212 whole entry): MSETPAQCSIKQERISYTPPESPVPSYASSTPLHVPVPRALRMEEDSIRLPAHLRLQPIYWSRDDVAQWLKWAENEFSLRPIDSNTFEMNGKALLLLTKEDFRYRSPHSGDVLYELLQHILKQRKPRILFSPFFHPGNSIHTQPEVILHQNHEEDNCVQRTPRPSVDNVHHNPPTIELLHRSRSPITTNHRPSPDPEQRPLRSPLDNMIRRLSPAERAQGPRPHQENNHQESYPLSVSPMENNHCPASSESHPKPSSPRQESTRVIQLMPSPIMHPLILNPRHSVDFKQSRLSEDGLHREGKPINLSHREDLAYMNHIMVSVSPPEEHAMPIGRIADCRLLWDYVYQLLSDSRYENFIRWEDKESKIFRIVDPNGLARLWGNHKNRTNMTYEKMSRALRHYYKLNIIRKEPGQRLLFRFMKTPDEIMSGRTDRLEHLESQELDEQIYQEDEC
Procedure, shortened: as §1

SPIC = target: T10, SPIC (Homo sapiens, UniProt Q8N5J4 1-248); conditions: protein: recombinant; tags: N-terminal GST; dsDNA, one strand shown
T10 sequence: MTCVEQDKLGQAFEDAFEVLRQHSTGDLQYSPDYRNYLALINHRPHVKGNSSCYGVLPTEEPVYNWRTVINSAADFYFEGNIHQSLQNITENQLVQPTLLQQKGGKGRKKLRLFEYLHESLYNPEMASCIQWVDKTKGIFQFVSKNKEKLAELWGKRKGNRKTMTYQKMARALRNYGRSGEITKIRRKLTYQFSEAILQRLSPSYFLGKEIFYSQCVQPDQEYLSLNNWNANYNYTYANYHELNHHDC
Procedure, shortened: as §1

ELF5 = target: T11, ELF5 (Homo sapiens, UniProt Q9UKW6-2 1-255); conditions: protein: recombinant; tags: N-terminal GST; dsDNA, one strand shown
T11 sequence: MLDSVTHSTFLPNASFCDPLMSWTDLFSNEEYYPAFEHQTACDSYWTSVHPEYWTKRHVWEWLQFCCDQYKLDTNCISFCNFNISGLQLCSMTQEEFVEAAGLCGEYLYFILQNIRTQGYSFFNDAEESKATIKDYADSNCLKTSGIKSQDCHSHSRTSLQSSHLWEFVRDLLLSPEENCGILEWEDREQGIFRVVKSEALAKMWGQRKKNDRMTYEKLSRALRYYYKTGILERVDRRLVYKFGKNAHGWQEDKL
Procedure, shortened: as §1

ETV5, sequence (P41161 whole entry, the tested form may be a part): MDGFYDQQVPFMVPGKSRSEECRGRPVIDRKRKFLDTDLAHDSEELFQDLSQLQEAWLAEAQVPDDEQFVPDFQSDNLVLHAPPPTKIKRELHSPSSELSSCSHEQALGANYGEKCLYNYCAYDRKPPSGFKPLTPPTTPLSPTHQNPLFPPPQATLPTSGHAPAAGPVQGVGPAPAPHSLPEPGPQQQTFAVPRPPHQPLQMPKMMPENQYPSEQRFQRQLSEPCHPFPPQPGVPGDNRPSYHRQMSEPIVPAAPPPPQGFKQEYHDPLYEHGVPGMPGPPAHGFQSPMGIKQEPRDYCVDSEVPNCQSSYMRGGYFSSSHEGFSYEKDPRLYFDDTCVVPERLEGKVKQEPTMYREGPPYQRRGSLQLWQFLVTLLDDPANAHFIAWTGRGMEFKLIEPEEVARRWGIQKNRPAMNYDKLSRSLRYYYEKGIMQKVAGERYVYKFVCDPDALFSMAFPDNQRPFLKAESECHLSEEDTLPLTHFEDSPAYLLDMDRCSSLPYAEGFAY

Row | Sequence | binding signal (ETV5) | binding signal (HSF1) | binding signal (ELF4) | binding signal (ELK4) | binding signal (ETV2) | binding signal (ELF3) | binding signal (CRX) | binding signal (ETV1) | binding signal (ERF) | binding signal (ETV3L) | binding signal (ETS2) | binding signal (SPDEF) | binding signal (ETV7) | binding signal (ETV3) | binding signal (ETV6) | binding signal (SPIC) | binding signal (ELF5)
1 | ATTGAA | 1.05 fold enrichment (6-mer frequency, TF over GST control) | 1.01 fold enrichment (6-mer frequency, TF over GST control) | 1.01 fold enrichment (6-mer frequency, TF over GST control) | 1.06 fold enrichment (6-mer frequency, TF over GST control) | 1 fold enrichment (6-mer frequency, TF over GST control) | 1.07 fold enrichment (6-mer frequency, TF over GST control) | 1.06 fold enrichment (6-mer frequency, TF over GST control) | 1.15 fold enrichment (6-mer frequency, TF over GST control) | 1.14 fold enrichment (6-mer frequency, TF over GST control) | 1.1 fold enrichment (6-mer frequency, TF over GST control) | 1.09 fold enrichment (6-mer frequency, TF over GST control) | 1.07 fold enrichment (6-mer frequency, TF over GST control) | 1.14 fold enrichment (6-mer frequency, TF over GST control) | 1.03 fold enrichment (6-mer frequency, TF over GST control) | 1.08 fold enrichment (6-mer frequency, TF over GST control) | – | –
2 | TAAGCG | 1.02 fold enrichment (6-mer frequency, TF over GST control) | 1.34 fold enrichment (6-mer frequency, TF over GST control) | – | – | 1.05 fold enrichment (6-mer frequency, TF over GST control) | 1.19 fold enrichment (6-mer frequency, TF over GST control) | 1.86 fold enrichment (6-mer frequency, TF over GST control) | 1 fold enrichment (6-mer frequency, TF over GST control) | – | 1.03 fold enrichment (6-mer frequency, TF over GST control) | 1.05 fold enrichment (6-mer frequency, TF over GST control) | – | – | 1.05 fold enrichment (6-mer frequency, TF over GST control) | 1.01 fold enrichment (6-mer frequency, TF over GST control) | 1.04 fold enrichment (6-mer frequency, TF over GST control) | 1.01 fold enrichment (6-mer frequency, TF over GST control)
